Reference: ChEMBL document CHEMBL4513216, “Probing the Open Global Health Chemical Diversity Library for Multistage-Active Starting Points for Next-Generation Antimalarials” (ACS Infect Dis, 2020)
Hit rate of the full screen: of about 68,000 compounds, about 2,700 (4%) showed an effect of 50% or more. The sample as a whole holds a higher share of strong results than the screen did.

Each compound was assayed on Plasmodium berghei (assay: Screen against P. berghei liver stage (PbLuc), transformed with Luciferase, at 2uM). Conditions: tested at 2 uM.
Assay type: functional, HepG2

In order of falling INHIBITION:
1. CC(C)COCC1CN(Cc2cnn(C)c2)Cc2ncn(C)c21 (stereo not given)  79.02%
2. CCCS(=O)(=O)c1ncc(CN2CCC(C)CC2)n1CC1CCCO1 (stereo not given)  70.81%
3. O=S(=O)(CC1CC1)c1ncc(CN2CCSCC2)n1CC1CCCO1 (stereo not given)  65.76%
4. CCN(C(=O)NCCc1cccc(F)c1F)C(C)CS(C)(=O)=O (stereo not given)  64.2%
5. Cc1nn(C)c(C)c1CC(=O)NCC1(C(N)=O)CCOCC1  60.59%
6. C1CCC(CNC2CCSCC2)(N2CCOCC2)CC1  60.13%
7. NCCCn1nc(C(F)(F)F)c2c1CCC2  58.18%
8. CCOc1cccc(C(C)NC(=O)N2CCC3(CC2)OCCO3)c1 (stereo not given)  58.01%
9. CC(=O)NC1CCCN(Cc2ccc(OCc3ccccn3)cc2)C1 (stereo not given)  57.92%
10. Cc1ncc(CN(C)C(=O)Nc2cccc(CN3CCOC3=O)c2)s1  56.2%
11. CCc1nc(CC(=O)NCC2(C(N)=O)CCOCC2)cs1  55.36%
12. CN(Cc1ccc2c(c1)OCO2)C(=O)C1CC(c2cccc(F)c2)=NO1 (stereo not given)  53.68%
13. COC1CCN(C(=O)CC(C)(C)C)CC(=O)N(C)c2ccccc21 (stereo not given)  51.71%
14. O=C(CN1CCC(c2cccc(F)c2)C1)NCc1ccco1 (stereo not given)  51.21%
15. CCN1CCOC(CNCc2ccc(OCc3ccccn3)cc2)C1 (stereo not given)  50.75%
16. O=C(NCCOc1ccc(Cl)cn1)Nc1nccs1  50.61%
17. O=C(CCN1CCCCC1)N1CCC(Cc2ccc(CO)cc2)C1 (stereo not given)  50.61%
18. COc1ccccc1CCNC(=O)N(C)C(C)CS(C)(=O)=O (stereo not given)  50.46%
19. O=C(c1ccc2nncn2c1)N1CCCCC1Cn1cccn1 (stereo not given)  39.47%
20. Cc1ccoc1C(=O)N1CCn2cc(CN3CCCC3)nc2C1  37.2%
21. O=C(NC1CCCN(c2ncccn2)C1)c1ccoc1 (stereo not given)  36.98%
22. NC(=O)C1(CNCc2csc(-c3cccs3)n2)CCOCC1  36.28%
23. O=C([C@@H]1COC[C@H]2CN(C3CCOCC3)C[C@H]21)N1CCCO1  35.15%
24. CCN(C(=O)NCCc1ccccc1Cl)C(C)CS(C)(=O)=O (stereo not given)  34.46%
25. CCc1nc(CNCC2(C(N)=O)CCOCC2)cs1  33.9%
26. Cc1nn(C)c(Cl)c1C(=O)NCC1(C(N)=O)CCOCC1  32.02%
27. CC(C)NC(=O)CN1CCC(c2cccc(F)c2)C1 (stereo not given)  28.33%
28. CCCS(=O)(=O)c1ncc(CN2CCC(CO)CC2)n1CC1CCCO1 (stereo not given)  27.44%
29. COCCNC(=O)c1nnc2ccc(N3CCOCC3)cc2n1  26.54%
30. Cc1nn(C)c(C)c1CCC(=O)NCC1(C(N)=O)CCOCC1  25.73%
31. O=C(O)c1ccnc(SCC(=O)c2ccccc2)c1  25.23%
32. Cc1cccc(CN2CCc3c(nc(N4CCC(C)CC4)[nH]c3=O)C2)n1  23.94%
33. c1ccc(-c2cc(CNCCCC3CCOC3)c3nnnn3c2)cc1 (stereo not given)  22.81%
34. CC(NC(=O)N1CCC2(C1)OCCO2)c1cccc(Cl)c1 (stereo not given)  22.12%
35. O=C(CN1CCC(c2cccc(F)c2)C1)NCC(F)(F)F (stereo not given)  20.28%
36. Nc1nccc(C2CCN(CCO)C2)n1 (stereo not given)  19.86%
37. C=Cc1ccc(C(=O)N2CCCC(Nc3ccc(OC)cc3)C2)cc1 (stereo not given)  19.42%
38. CN(Cc1cccc(C#N)c1)C(=O)C1CC(c2cccc(F)c2)=NO1 (stereo not given)  17.47%
39. N#CCCn1nc(C(F)(F)F)c2c1CCCC2  17.01%
40. Cc1ccc(OC2CCN(S(=O)(=O)N(C)C)CC2)nc1  15.75%
41. CC(C)CN1C[C@@H]2C(=O)NC3(CCN(C(=O)c4cccnc4)CC3)[C@@H]2C1  14.47%
42. Fc1cccc(F)c1Cn1c(C2CCNCC2)cc2cccnc21  13.17%
43. O=C(NCc1cccnc1)[C@@H]1CC[C@@H]2[C@@H](CCN2c2ncc(F)cn2)O1  12.7%
44. CC(=O)N1CCCN(C(=O)CN(C)c2ccc(Cl)cn2)CC1  12.29%
45. CC(=O)c1c(C)nn(S(=O)(=O)c2ccc(Cl)cc2)c1C  11.8%
46. O=C(CCc1ccc(O)cc1)N1CCC(Cc2ccc(CO)cc2)C1 (stereo not given)  11.28%
47. N#CCCn1nc(C(F)(F)F)c2c1CCC2  10.83%
48. CS(=O)(=O)NC1CCCN(Cc2ccc(OCc3ccccn3)cc2)C1 (stereo not given)  10.63%
49. Cc1ncc(CN(C)C(=O)Nc2ccc(CN3CCOC3=O)cc2)s1  10.61%
50. COc1cc(C(=O)N2CCC(c3n[nH]c(C4CC4)n3)CC2)ccc1C  10.5%
51. CN(Cc1cccc(OC(F)(F)F)c1)C(=O)c1cnsn1  10.1%
52. CSc1nc2ncc3c(=O)n(CCN4CCCCC4)ccc3n2n1  8.9%
53. CN(Cc1noc2c1CCCC2)C(=O)C1CCOc2ccccc2C1 (stereo not given)  8.89%
54. CCNC(=O)C1CCN(Cc2ccccc2OCC(F)(F)F)CC1  8.59%
55. COC1CCN(C(=O)CC2CCCC2)CC(=O)N(C)c2ccccc21 (stereo not given)  8.41%
56. CS(=O)(=O)N1CCC(NCC2(N3CCOCC3)CCCCC2)CC1  7.67%
57. COC(=O)c1cccc(C(=O)N2CCN(C(=O)N(C)C)CC2(C)C)c1  7.42%
58. COc1ccc(CN2CCCC3(CCN(c4ccsc4)C3=O)C2)cc1 (stereo not given)  7.21%
59. C=c1ccoc1=C1NN=C(CNC2CCCN(c3cccnn3)C2)O1 (stereo not given)  7.01%
60. CNC(=O)N1C[C@@H]2C[C@H](C(=O)Nc3ccccc3)[C@H](C1)O2  6.57%
61. Cc1ccc(N2CCO[C@H]3CN(Cc4ccccn4)C[C@H]32)nn1  4.99%
62. O=S(=O)(CC1CC1)c1ncc(CN2CCOCC2)n1CC1CCCO1 (stereo not given)  3.49%
63. CCN1CCOC(CNCc2cccc(OCc3ccccn3)c2)C1 (stereo not given)  3.06%
64. CCN1CC2(CCNCC2)COc2ccccc2S1(=O)=O  3%
65. c1cc(-c2nn3c(CN4CCOCC4)nnc3s2)ccn1  2.88%
66. COc1cc(N2CCC3(CC2)CCN(c2cccnc2)C3=O)ncn1  2.72%
67. CN1CCN(Cc2cnc(S(=O)(=O)CC3CC3)n2CC2CCCO2)CC1 (stereo not given)  1.8%
68. COCc1cnc2n1CCN(C1CCCC1)C2C (stereo not given)  0.42%
69. COCC1CC2(CCN(c3cc(OC)ncn3)CC2)CN1C(C)C (stereo not given)  -0.45%
70. CCn1cc(CN2CCCN(C(=O)C3(C)CCOCC3)CC2)cn1  -1.55%
71. O=C(NCCOc1ccc(Cl)cn1)Nc1cccnc1  -1.56%
72. O=C(Cc1ccccn1)N1CCc2ncnc(N3CCCC3)c2CC1  -3.19%
73. CCS(=O)(=O)CC(C)N(C)C(=O)NCCc1cccc(F)c1F (stereo not given)  -4.09%
74. Cn1cccc(NC(=O)N2CCC(COCc3ccccc3)C2)c1=O (stereo not given)  -5.79%
75. c1ncc(Nc2nccc(C3CCCCN3CC3CCCCC3)n2)cn1 (stereo not given)  -8.23%
76. Cc1cnc(-c2nc(C3CCN(Cc4ccccc4O)CC3)no2)cn1  -10.49%
77. O=C(CCN1CCOCC1)N1CCC(Cc2ccc(CO)cc2)C1 (stereo not given)  -11.66%
78. CC(=O)N1C[C@H]2CC[C@@H](C1)N(S(=O)(=O)c1ccc(F)cc1Cl)C2  -11.81%
79. CN1CCOC(CNCc2ccc(OCc3ccccn3)cc2)C1 (stereo not given)  -12.27%
80. CC(C)COCC1CN(Cc2ccoc2)Cc2ncn(C)c21 (stereo not given)  -13.32%
81. CC1CCN(Cc2cnc(S(=O)(=O)CC3CC3)n2CC2CCCO2)CC1 (stereo not given)  -14.32%
82. N#Cc1ccc(CS(=O)(=O)NC(=O)c2ccc3c(c2)COC3)cc1  -14.32%
83. CS(=O)(=O)NC1CCN(Cc2ccc(OCc3ccccn3)cc2)CC1  -15.64%
84. CCCc1cc(CNc2cc(CCC)nc3ccnn23)on1  -15.75%
85. CN1CCN(C2CCN(Cc3nc(-c4ccoc4)no3)CC2)C1=O  -17.31%
86. Cc1cccc(N(CC(=O)c2ccccc2)C2=NCCCCC2)c1  -17.7%
87. CCOCC1CN(Cc2cnn(C)c2)Cc2ncn(C)c21 (stereo not given)  -20.41%
88. COc1ccc(-c2nnsc2C(=O)N2CCSCC2)cc1  -20.55%
89. C1CCC(NCC2(N3CCOCC3)CCSC2)C1 (stereo not given)  -20.95%
90. COc1cc(Cl)ccc1CNC(=O)N(C)C(C)CS(C)(=O)=O (stereo not given)  -22.82%
91. CC(C)Oc1ccccc1CNC(=O)N(C)C(C)CS(C)(=O)=O (stereo not given)  -25.21%
92. c1cnc(N2C[C@H]3CCN(CCN4CCCC4)C[C@H]3C2)cn1  -27.22%
93. Cc1cc(CN(C)C(=O)C2CC(c3cccc(F)c3)=NO2)no1 (stereo not given)  -30.08%
94. CCOc1cccc(C(C)NC(=O)N2CCC(C(N)=O)CC2)c1 (stereo not given)  -31.3%
95. C[C@H]1CN2C[C@H](O)CC2CN1Cc1ccc2nccnc2c1 (stereo not given in full)  -36.08%
96. CN1C[C@H]2CC[C@@H](CC1=O)N2C(=O)c1ccc(-c2ccccc2)[nH]c1=O  -40.36%
97. O=C(NCCOC1CCCC1)c1ccc(-c2ccco2)[nH]c1=O  -40.62%
98. CN(C)c1cc(CNC(=O)Nc2cccnc2N2CCCC2)ccn1  -43.4%
99. c1csc(CNCC2COCc3c(-c4ccoc4)nnn3C2)n1 (stereo not given)  -45.9%
100. COC1CCN(C(=O)COC(C)=O)CC(=O)N(C)c2ccccc21 (stereo not given)  -46.46%
101. CC(C)(C)n1ncc(NCCc2ccccc2C(F)(F)F)c(Cl)c1=O  -59.58%
102. Nc1ccc(C(=O)N2CCCC(C(=O)CCc3ccccc3)C2)cn1 (stereo not given)  -62.48%
103. O=C(NCCOc1ccc(Cl)cn1)Nc1ccccn1  -65.52%
104. COCC1CN(Cc2cccnc2)Cc2nnn(CC3CC3)c21 (stereo not given)  -94.44%
105. Cc1ncc(CN(C)C(=O)Nc2cccc(N3CCOC3=O)c2)s1  -127.85%
